Test results taken from the supplement of paper PMC3334620.
Whole data set: some 33,000 sequences, median “E-score (-0.5 to 0.5)” near -0.012, cut for the highest 2% near 0.27. Shown is part of a subset that was picked to be rich in the highest values.

These sequences were tested against T1, Vhr1 (UniProt P40522) (assay: PBM E-score (8-mer binding enrichment) (E-score (-0.5 to 0.5)); higher = stronger / more preferred TF binding). Conditions: protein concentration: 200 nM; construct: GST-full length.
T1 sequence: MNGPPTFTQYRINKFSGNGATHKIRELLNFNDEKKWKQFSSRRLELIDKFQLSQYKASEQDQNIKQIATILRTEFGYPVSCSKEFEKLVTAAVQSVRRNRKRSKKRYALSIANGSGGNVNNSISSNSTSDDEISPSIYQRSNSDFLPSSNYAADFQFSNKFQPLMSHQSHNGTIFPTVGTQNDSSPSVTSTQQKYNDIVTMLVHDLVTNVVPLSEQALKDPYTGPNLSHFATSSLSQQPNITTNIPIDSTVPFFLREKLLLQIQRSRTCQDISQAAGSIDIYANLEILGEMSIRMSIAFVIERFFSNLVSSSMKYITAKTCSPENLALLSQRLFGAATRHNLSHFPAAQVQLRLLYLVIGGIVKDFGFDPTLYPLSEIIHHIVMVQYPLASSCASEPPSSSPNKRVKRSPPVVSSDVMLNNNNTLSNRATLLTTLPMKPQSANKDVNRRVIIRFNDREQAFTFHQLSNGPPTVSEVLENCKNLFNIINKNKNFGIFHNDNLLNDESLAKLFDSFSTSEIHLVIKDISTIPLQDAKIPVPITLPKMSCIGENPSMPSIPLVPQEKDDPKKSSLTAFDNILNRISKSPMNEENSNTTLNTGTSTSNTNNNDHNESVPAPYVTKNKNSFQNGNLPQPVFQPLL
Method: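 Universal 'all 10-mer' protein binding microarrays (Agilent AMADID 015681) probed with GST-tagged S. cerevisiae TFs (full-length or DBD) made by in vitro transcription/translation (PURExpress), about 100-200 nM. Bound TF was detected with fluorescent anti-GST. Each ungapped 8-mer (which stands for itself and its reverse complement) is scored by the PBM enrichment score (E-score), a modified Wilcoxon-Mann-Whitney statistic from -0.5 to +0.5, computed with the Universal PBM Analysis Suite. Scale: above 0.35 generally sequence-specific binding.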

Sequence	PBM E-score
GGTCAGCA	0.15
CCAGTCGA	0.0785
AATCATGC	0.304
CCTCGGCC	0.00422
TCTTCACA	0.0437
AATCACAC	0.316
AAAGAGTC	0.0469
CCCGCCCG	0.259
GGAGGGGA	0.219
CACACACC	0.235
AGTCACAT	0.402
ATCATTAG	0.148
AGATATAT	0.131
CGAGCTCA	0.144
AGTCGCGA	0.305
GGTGGTCA	0.00378
CCTCACAG	0.0151
GGAGTGCA	0.14
ACGAACCA	0.273
ATAGTCAA	0.165
CCATTCAG	-0.0511
TCAAGCGA	-0.0594
CCTAGTCC	-0.0886
ATAGCAAG	0.161
CATTCGCA	-0.0683

Sequence	PBM E-score
GTAGCTCA	0.0143
GGTCATCA	0.136
GCAGGCCA	0.117
CCAATCAC	0.179
ACTCGGAG	0.29
TATCACCA	0.0885
CATACTCG	0.18
AGTCGAGA	0.0118
CGTCACAG	0.152
GGGACACC	-0.0207
CCCGATGC	-0.18
TACGAAGA	-0.0938
TTACCTAA	-0.0877
AGCGCACA	0.00461
CGGAGTCC	0.324
TCGAGTCA	0.399
ACAAGTCA	0.174
AGCAACTG	0.00583
GTCTGAAA	-0.0548
CCAGTCAC	0.296
GAGACTAA	-0.00777
ACGCGAAA	-0.0435
GACGAGTA	0.077
CGGCAGTA	-0.109
GCTTAGGA	-0.0935

Sequence	PBM E-score
ACCATGAT	0.219
AAGAGTTG	-0.154
AGGGGCGA	0.113
CAGGACAC	0.135
ACACATGG	0.215
ATTGACTC	0.3
GACTCATA	0.388
CAAGGGCC	-0.201
CAACTCCG	-0.0132
ATGTCATC	0.0412
CATAATCG	0.0927
GCGGCCAC	0.0847
CGACTACA	0.272
AATAGCAC	-0.026
ATGTCTCG	0.135
GACTCCAA	0.237
CATACCCC	0.105
CTCACTGA	0.14
ACCGCCCG	-0.058
CCTACACG	-0.0152
CATCATAA	0.133
AGTAATCC	0.0334
GAGTCGTA	0.405
CAATCGTA	-0.029
CAAGGGCA	-0.168

Sequence	PBM E-score
ACTCTCAG	-0.0997
CCTAGTCA	0.309
CATAATCC	0.105
ACACACAT	0.275
GTCAGGTA	0.126
CCGGAGTC	0.421
GAGTACTC	0.345
GTGATTTA	0.321
CGACTCAG	0.428
ACGTTCGC	-0.141
ATAGCGTA	-0.0276
AGAATCAC	0.228
AGGAGACG	-0.176
CGGAATAA	-0.0766
GCGTGTAA	-0.0131
CTTGGCCA	-0.0546
CCACTCAG	0.0902
CTGCAGAA	0.0335
ACTCATAA	0.164
ATGGTTCG	0.224
TACGGCGA	0.0569
CCGGTCCG	0.112
CTGAGTTC	0.0461
ACTCGCTG	0.0751
CGACTAAA	0.0758

Sequence	PBM E-score
CATCTGGA	0.0944
CCCCTACG	-0.139
AAAAGCCA	-0.0583
AAATAACG	-0.00647
CATTCGCG	0.279
ATCTCAGA	0.00554
TCAAGTCA	0.111
AGACTGTG	-0.0209
GATTGGGC	-0.102
ACACTTTA	-0.0402
AGAGCCTC	-0.228
CGGACTCC	0.2
ATGACTGA	0.368
TGGTTCAA	0.289
CTCACGCA	0.29
CACGCGTA	-0.0315
ATACATAC	0.293
ACATTGAC	0.0886
ATGATGAG	0.196
CACGGTGG	0.273
AGAGACTC	0.222
CCATATCG	0.245
ACAAGTGA	-0.154
CCACACCA	0.141
ACACATAA	0.119

Sequence	PBM E-score
AGCGACTC	0.314
AGGGGCGG	0.348
GCTGAGTA	0.0378
CTACTTAA	-0.204
TCGTCACA	0.0377
ACCGAGTC	0.254
CGAATCAC	0.331
CCTCCCCC	-0.19
GATTTTGA	0.0345
AAGTGCGT	-0.0339
ACGACTGA	0.123
CGGGTGAC	0.143
AGGCATCG	-0.22
AAGTCACT	0.209
AATGATAA	0.106
GATCATGA	0.197
GTACTCAC	0.263
AGGACTCA	0.376
ACTCGCTC	0.282
GCTTAGTA	-0.171
CTCTTGGA	0.0822
AGGTGGAA	0.0199
ATGTAGCG	-0.0682
ATATTCTA	0.122
AGCTTGTA	-0.0135

Sequence	PBM E-score
ACTCATAT	0.229
AGGTATGA	0.163
ACACACGG	0.155
GGGAGGAC	-0.0865
CCTCATTC	-0.0181
ATGATACC	0.124
AATCATCC	0.405
TCGACTAA	0.207
AGACCTTA	0.0612
TCGCGCAA	0.0709
CATGCATG	0.117
CCAGCTGC	-0.105
CACTGCGG	0.213
ATTCATAG	0.0981
TCGAGCCA	-0.0584
ACTCACTG	0.265
AGTCAAGC	0.00212
GCCCACCC	0.284
ACCGCGGC	0.0296
CAATCACG	0.211
AATCATCG	0.334
CGTCGAAG	0.0798
